Active and inactive are the calls of the source.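 Rule for the calls: active = relative FRET score above 0.01, or acceptor fluorescence over 30% below the sample-well median; inactive = the rest.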

Chain of Protein Rev (Human immunodeficiency virus type 1 group M subtype B (isolate WMJ22)) (P05866 whole entry, looked up): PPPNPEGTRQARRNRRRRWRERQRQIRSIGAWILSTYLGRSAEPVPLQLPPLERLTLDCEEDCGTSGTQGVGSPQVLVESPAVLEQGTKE

This assay concerns the target Protein Rev (Human immunodeficiency virus type 1 group M subtype B (isolate WMJ22)) (UniProt P05866). Put plainly: HIV-1 Rev-RRE binding inhibitors, retest, confirmation, biochemical, FRET, acceptor and relative FRET calls (AID 837).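 Note: relative FRET combines rise in Cy5 acceptor with fall in fluorescein donor.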 The conditions noted are these: Fl-Rev peptide / Cy5-RRE RNA FRET, 1536-well; at 8 µM.
Regarding `COc1ccc(CCNC(C)CCc2ccc(OC)cc2)cc1` (stereo not given), the compound was classed as active. In the case of `OC(Cc1ccccc1)(c1ccccc1)C1CN2CCC1CC2` (stereo not given), the call was inactive. As to `CNCC(O)c1cccc(OC(=O)c2ccccc2C)c1` (stereo not given), the compound was called inactive. With `COc1ccc(CCNCc2ccc(SC)cc2)cc1`, the call was inactive. `CN1C2CCC1CC(OC(=O)c1cc(Cl)cc(Cl)c1)C2` (stereo not given): the compound was called inactive. With `CC1CCC(NCCc2ccc3c(c2)OCO3)CC1` (stereo not given), the compound was called inactive. As for `c1ccc(C(OCCN2CCNCC2)c2ccccc2)cc1`, the call was inactive. As to `COc1ccc(CCC(C)NCCc2ccccc2)cc1` (stereo not given), the call was inactive. The entry for `CC(NC1CCCCC1)C(O)C12CC3CC(CC(C3)C1)C2` (stereo not given) is “inactive”; for `Cc1ccc(-c2nc(N(C)C3CCN(C)CC3)c3ccccc3n2)cc1` it is “inactive”.

The values above are taken from PubChem BioAssay AID837 (The Scripps Research Institute Molecular Screening Center, 2007).
